In PubChem BioAssay (NCATS) one finds outcome, Potency and max response data, which are given here for seven compounds.

A number with no mark means an inactive call. Results filed as inconclusive are left out. Activity calls are given as the source filed them. Calls follow the shape of the dose curve; as a rule, active = well fitted curve in the direction sought with a large enough effect; inconclusive = small, poorly fitted or top-dose-only effect, or another doubt; inactive = no such curve, though single readings can be large; an effect the other way counts as inactive or inconclusive.

Experiment [1] in a line: Viability counterscreen for antagonist of constitutive androstane receptor (CAR) against the NCATS DSHEA and TCM libraries (AID 1794837).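 Also: compound exposure lasted 24 h before viability reading; 0% is about no effect.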 Put shortly: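 Cells: HepG2 line carrying CYP2B6 reporter and hCAR, seeded and attached 5 h. Then pin-transferred test substances plus agonist CITCO at 48 uM final; 24 h incubation; fluorogenic viability reagent, 1 h.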
The nature of experiment [2]: Viability counterscreen for agonist of constitutive androstane receptor (CAR) against the NCATS DSHEA and TCM libraries (AID 1794838).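 Also: HepG2 cells with CYP2B6 reporter and hCAR plus 0.75 µM PK11195 antagonist; 0% is about no effect.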 In a few lines:
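Cell health was measured as CellTiter-Fluor signal in HepG2-CYP2B6-hCAR cells treated for 24 h with substances alongside the hCAR antagonist PK11195 (0.75 uM final).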
Background: A counterscreen serves to expose hits that act by an unwanted route or on another target.

The nature of experiment [3]: HepG2 viability counterscreen (readout 2: ATP content) against the NCATS DSHEA and TCM libraries (AID 1794840). Also: 0% is about no effect. Put shortly: (§1)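 Same wells read twice: first fluorescence from cleaved GF-AFC substrate (25 uM final, 30 min, 37C) for live-cell protease, then CellTiter-Glo luminescence after 30 min at room temperature for ATP. HepG2 cells were exposed ~24 h to substances.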

The nature of experiment [4]: HepG2 viability counterscreen (readout 1: protease activity) against the NCATS DSHEA and TCM libraries (AID 1794841).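 Also: cells exposed to compounds for about 24 h before the protease read; 0% is about no effect.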 Put shortly: as §1
Experiment [5] has as its target Cytochrome P450 3A4 (Homo sapiens) (UniProt P08684). In words: qHTS for inhibitors of CYP3A4 against the NCATS DSHEA and TCM libraries (AID 1919971). Also: potency is read from the fitted curve at half-maximal effect. In a few lines:
(§2)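 Read-out is luminescence after P450-Glo detection (30 min, RT). Before that: 15 min compound–enzyme preincubation, then 30-45 min reaction with 1x NADPH regeneration solution, substrate concentration isoform-specific.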
In general terms: qHTS replaces the single test concentration by a dilution series.

Experiment [6] concerns the target Cytochrome P450 2D6 (Homo sapiens) (UniProt P10635). As to the kind of experiment: qHTS for inhibitors of CYP2D6 against the NCATS DSHEA and TCM libraries (AID 1919972). Also: % is scaled to controls: 0 for no effect and ±100 for the full control effect. Put shortly:
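Luminescent P450-Glo read-out of CYP2D6 turnover of a luciferin substrate after NADPH-driven reaction of 30-45 min at room temperature. Compounds were first preincubated 15 min with enzyme at titrated concentrations; quinidine was the intraplate control.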

The target in experiment [7] is Cytochrome P450 2C9 (Homo sapiens) (UniProt P11712). In words: qHTS for inhibitors of CYP2C9 against the NCATS DSHEA and TCM libraries (AID 1919973). Also: potency is read from the fitted curve at half-maximal effect. Put shortly: as §2
Experiment [8] addresses Cytochrome P450 2C19 (Homo sapiens) (UniProt P33261). As to the kind of experiment: qHTS for inhibitors of CYP2C19 against the NCATS DSHEA and TCM libraries (AID 1919974).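 Also: luminescence from luciferin released by CYP2C19 oxidation of a pro-luciferin substrate.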 Also: potency is read from the fitted curve at half-maximal effect. In a few lines: as §2
Experiment [9] is described as follows: KB-3-1 P-gp reporter qHTS against the NCATS DSHEA and TCM libraries (AID 1919975). Also: 0% is about no effect. In a few lines: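 KB-3-1 parental line, 1536-well qHTS: cells seeded, ~4 h attachment, pintool compound addition, ~72 h at 37C, then CellTiter-Glo, 30 min RT, luminescence. Concentration-response format.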
Experiment [10] concerns the target Cytochrome P450 1A2 (Homo sapiens) (UniProt P05177). As to the kind of experiment: qHTS for inhibitors of CYPIA2 against the NCATS DSHEA and TCM libraries (AID 1919976). Also: potency is read from the fitted curve at half-maximal effect. In a few lines:
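CYP1A2 + luciferin substrate, 100 mM KPO4-type buffer; cmpd 15 min RT; 1x NADPH regen, 30-45 min RT dark; detection reagent 30 min RT; luminescence. Minus-enzyme wells as background; furafylline intraplate control.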

A short description of experiment [11]: qHTS Counterscreen for compound interference against the NCATS DSHEA and TCM libraries (AID 1919978).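 Also: compounds preincubated with 1 µM D-luciferin or buffer before detection reagent; % of control where 0% means no effect.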 The conditions noted are these: firefly luciferase detection reagent interference, luminescence. Put shortly: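 Compounds, titrated from 19.5 nM to 39.8 uM final, were pinned onto 1 uM D-luciferin or plain 100 mM potassium phosphate. After 15 min at room temperature, luciferin detection reagent was added for 30 min before the luminescence read.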

Experiment [12] can be described thus: Dual reporter qHTS for agonist of Pregnane X Receptor (hPXR) against the NCATS DSHEA and TCM libraries: Fluorescence readout (AID 1920058). Also: 0% is about no effect. In a few lines: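 HepG2 hPXR-Luc, 2000 cells/well, 5 h attach; cpds ~24 h, 37 °C/5% CO2; CellTiter-Fluor 1 h; fluor. Ex/Em 405/540 nm = viability.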
In experiment [13] the target is Nuclear receptor subfamily 1 group I member 2 (Homo sapiens) (UniProt O75469). In words: Dual reporter qHTS for agonist of Pregnane X Receptor (hPXR) against the NCATS DSHEA and TCM libraries: Luminescence readout (AID 1920059). Also: 0% is about no effect. Put shortly: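 hPXR-Luc HepG2 cells, 2000/well in 5% charcoal-stripped FBS medium, attached 5 h, then exposed 24 h at 37C to compounds. Viability by CellTiter-Fluor, then luciferase luminescence with ONE-Glo.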

Experiment [14] has the same target. In words: Dual reporter qHTS for antagonist of Pregnane X Receptor (hPXR) against the NCATS DSHEA and TCM libraries: Luminescence Readout (AID 1920060). Also: 0% is about no effect. In a few lines:
(§3)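 Rifampicin-stimulated (2 uM final) hPXR-luciferase HepG2 cells were treated for 24 h with DSNP/TCM substances. Viability came from CellTiter-Fluor fluorescence, reporter activity from ONE-Glo luminescence.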

A short description of experiment [15]: Dual reporter qHTS for antagonist of Pregnane X Receptor (hPXR) against the NCATS DSHEA and TCM libraries: Fluorescence Readout (AID 1920061). Also: 0% is about no effect. Put shortly:
as §3

For experiment [16], the target named is Ubiquitin carboxyl-terminal hydrolase 1 (Homo sapiens) (UniProt O94782). As to the kind of experiment: Inhibitors of USP1/UAF1: Pilot qHTS (AID 504865).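 Also: rhodamine fluorescence freed from ubiquitin-rhodamine substrate followed over time; top concentration of the series differs between compounds; % is scaled to controls: 0 for no effect and ±100 for the full control effect; nearly all actives have a fitted effect of over 35% in size.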 Put shortly:
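In 50mM HEPES pH 7.8 containing 0.5mM EDTA, 1mM TCEP, 0.1 mg/ml BSA and 0.01% Tween-20, 1nM USP1/UAF1 is exposed to compound for 15 min, then Ub-Rho (150nM final) is added and fluorescence is read over time.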

Chain of Cytochrome P450 1A2 (Homo sapiens) (P05177 whole entry, looked up): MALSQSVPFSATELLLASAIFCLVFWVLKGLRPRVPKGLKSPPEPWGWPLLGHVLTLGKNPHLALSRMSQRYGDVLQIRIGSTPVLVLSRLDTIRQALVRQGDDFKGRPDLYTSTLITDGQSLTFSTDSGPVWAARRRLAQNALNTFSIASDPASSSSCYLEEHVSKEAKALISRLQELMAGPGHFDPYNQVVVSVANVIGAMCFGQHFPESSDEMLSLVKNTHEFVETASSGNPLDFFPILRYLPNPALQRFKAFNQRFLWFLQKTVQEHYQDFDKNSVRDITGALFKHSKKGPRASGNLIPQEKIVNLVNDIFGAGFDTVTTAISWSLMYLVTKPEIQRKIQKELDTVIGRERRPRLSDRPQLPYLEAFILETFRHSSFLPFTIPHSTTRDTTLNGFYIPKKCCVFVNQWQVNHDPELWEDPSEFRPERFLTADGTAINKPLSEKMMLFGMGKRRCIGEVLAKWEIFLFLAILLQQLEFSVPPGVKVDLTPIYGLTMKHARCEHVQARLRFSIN
Chain of Cytochrome P450 2C9 (Homo sapiens) (P11712 whole entry, looked up): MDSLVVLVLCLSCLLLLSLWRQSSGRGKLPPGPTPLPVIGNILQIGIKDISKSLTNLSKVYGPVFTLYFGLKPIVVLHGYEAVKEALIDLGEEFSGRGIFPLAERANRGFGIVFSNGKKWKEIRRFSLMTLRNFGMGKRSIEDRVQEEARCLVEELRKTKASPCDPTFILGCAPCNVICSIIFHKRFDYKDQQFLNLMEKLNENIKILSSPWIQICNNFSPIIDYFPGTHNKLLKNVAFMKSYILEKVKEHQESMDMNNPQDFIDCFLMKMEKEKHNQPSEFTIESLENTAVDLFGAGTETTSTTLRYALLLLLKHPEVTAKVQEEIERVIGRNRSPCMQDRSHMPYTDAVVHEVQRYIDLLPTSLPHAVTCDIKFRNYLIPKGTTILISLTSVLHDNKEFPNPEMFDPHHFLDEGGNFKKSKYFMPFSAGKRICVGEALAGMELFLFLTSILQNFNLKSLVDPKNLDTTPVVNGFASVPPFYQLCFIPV
Chain of Cytochrome P450 3A4 (Homo sapiens) (P08684 whole entry, looked up, canonical isoform): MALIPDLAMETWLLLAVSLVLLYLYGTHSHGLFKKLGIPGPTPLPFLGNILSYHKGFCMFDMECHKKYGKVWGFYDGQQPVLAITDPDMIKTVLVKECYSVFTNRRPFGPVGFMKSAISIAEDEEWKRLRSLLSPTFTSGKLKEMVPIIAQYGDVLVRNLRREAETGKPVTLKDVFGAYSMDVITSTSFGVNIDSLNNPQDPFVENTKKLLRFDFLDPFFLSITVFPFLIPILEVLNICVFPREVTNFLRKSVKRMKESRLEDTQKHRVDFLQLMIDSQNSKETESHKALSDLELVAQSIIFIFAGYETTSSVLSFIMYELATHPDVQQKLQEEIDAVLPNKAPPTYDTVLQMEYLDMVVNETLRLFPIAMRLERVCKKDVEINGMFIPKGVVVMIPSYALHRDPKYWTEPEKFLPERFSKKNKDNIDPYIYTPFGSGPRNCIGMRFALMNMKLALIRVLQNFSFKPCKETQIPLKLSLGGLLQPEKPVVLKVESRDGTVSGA
Chain of Cytochrome P450 2D6 (Homo sapiens) (P10635 whole entry, looked up): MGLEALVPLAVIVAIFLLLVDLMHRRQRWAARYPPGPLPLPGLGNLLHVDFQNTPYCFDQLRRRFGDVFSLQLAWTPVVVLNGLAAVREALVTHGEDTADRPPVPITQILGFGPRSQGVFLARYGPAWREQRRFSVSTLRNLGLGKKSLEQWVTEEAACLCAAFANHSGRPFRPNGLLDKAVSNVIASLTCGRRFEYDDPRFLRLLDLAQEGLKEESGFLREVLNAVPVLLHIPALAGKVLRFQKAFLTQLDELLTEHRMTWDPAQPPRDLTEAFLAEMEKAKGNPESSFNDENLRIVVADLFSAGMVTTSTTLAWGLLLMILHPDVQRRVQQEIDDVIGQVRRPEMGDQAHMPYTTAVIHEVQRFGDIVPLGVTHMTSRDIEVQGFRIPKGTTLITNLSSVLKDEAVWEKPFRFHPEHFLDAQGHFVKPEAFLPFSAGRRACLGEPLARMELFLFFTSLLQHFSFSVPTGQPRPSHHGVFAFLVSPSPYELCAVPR
Chain of Cytochrome P450 2C19 (Homo sapiens) (P33261 whole entry, looked up): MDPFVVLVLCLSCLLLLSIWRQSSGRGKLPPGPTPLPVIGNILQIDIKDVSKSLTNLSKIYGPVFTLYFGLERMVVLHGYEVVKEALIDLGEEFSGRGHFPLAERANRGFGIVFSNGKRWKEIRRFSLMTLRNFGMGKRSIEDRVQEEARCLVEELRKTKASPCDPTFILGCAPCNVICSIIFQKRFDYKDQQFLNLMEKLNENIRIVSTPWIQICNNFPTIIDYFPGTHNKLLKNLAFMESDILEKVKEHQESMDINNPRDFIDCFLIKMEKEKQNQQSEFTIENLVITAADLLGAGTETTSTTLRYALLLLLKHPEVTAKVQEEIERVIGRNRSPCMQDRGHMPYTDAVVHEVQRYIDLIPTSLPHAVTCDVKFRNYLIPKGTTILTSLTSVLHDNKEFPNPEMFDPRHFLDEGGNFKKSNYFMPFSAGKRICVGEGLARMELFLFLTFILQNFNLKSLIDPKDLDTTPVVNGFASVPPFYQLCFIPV
Chain of Nuclear receptor subfamily 1 group I member 2 (Homo sapiens) (O75469 whole entry, looked up): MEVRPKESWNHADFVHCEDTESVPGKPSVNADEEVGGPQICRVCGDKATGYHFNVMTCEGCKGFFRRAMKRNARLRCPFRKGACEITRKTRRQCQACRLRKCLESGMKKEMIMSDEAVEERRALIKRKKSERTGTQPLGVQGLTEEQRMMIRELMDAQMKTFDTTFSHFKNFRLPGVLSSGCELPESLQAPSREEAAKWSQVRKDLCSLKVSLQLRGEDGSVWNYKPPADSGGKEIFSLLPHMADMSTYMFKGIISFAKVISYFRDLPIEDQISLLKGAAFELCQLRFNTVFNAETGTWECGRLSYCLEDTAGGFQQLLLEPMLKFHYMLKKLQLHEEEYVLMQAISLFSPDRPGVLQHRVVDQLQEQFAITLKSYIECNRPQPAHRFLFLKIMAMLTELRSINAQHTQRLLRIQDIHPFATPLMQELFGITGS
Chain of Ubiquitin carboxyl-terminal hydrolase 1 (Homo sapiens) (O94782 whole entry, looked up): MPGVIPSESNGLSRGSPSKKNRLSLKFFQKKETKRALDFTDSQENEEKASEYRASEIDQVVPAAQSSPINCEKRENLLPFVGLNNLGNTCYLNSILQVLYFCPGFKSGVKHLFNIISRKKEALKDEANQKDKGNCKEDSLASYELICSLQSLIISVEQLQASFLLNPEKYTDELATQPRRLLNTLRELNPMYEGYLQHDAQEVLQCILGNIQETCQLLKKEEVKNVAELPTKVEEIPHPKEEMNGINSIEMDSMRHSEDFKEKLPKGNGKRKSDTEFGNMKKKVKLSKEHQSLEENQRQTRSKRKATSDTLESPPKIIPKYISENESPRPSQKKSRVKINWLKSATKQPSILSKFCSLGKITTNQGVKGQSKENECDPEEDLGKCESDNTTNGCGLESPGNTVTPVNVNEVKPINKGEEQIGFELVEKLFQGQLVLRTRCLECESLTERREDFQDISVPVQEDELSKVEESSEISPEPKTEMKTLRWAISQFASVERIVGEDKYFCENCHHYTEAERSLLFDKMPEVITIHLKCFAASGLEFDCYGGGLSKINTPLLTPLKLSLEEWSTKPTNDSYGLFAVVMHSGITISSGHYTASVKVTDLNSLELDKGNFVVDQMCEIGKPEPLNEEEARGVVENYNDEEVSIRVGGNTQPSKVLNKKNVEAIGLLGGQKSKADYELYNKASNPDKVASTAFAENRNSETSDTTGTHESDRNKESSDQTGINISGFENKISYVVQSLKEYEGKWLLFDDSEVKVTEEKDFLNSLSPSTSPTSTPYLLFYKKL

Turning to `O=C(O)CC(O)(C(=O)O)C(O)C(=O)O` (stereo unspecified), the outcome in experiment [1], in experiment [2], in experiment [3], in experiment [4], in experiment [9] and in experiment [12] was inactive. Moreover, the result in experiment [14] and in experiment [15] was inactive. Also, the Potency result in experiment [5], in experiment [6], in experiment [7], in [8], in experiment [10] and in [13] was “inactive” throughout. In addition, in experiment [11], the max response is 1.8%.

For `O=C(OC[C@H]1O[C@@H](OC(=O)c2cc(O)c(O)c(O)c2)[C@H](OC(=O)c2cc(O)c(O)c(O)c2)[C@@H](OC(=O)c2cc(O)c(O)c(O)c2)[C@@H]1O)c1cc(O)c(O)c(O)c1`, the call in experiment [1], in experiment [2], in experiment [3], in [4], in experiment [9] and in experiment [12] was inactive. Moreover, in experiment [15], the result was inactive. Moreover, the Potency in experiment [5] was 12.6 µM (active); in [7] it was 3.16 µM (active); in experiment [8] it was 3.98 µM (active). Further, the max response in experiment [11] is -2.07%.

As for `CC(=O)OC1CC2CCC1(C)C2(C)C` (stereo unspecified), the Potency result in experiment [16], in experiment [5], in [6], in experiment [7], in experiment [8] and in [10] was “inactive” in each case. Further, the compound was classed as inactive in experiment [1], in experiment [2], in experiment [3], in [4], in [9] and in experiment [12]. For the same compound, the compound was classed as inactive in [14] and in [15]. For the same compound, in experiment [11], the max response was 3.9%.

With `CC(C)c1ccc(C=O)cc1`, the result in experiment [1], in [2], in experiment [3], in experiment [4], in experiment [9] and in experiment [12] was inactive. Moreover, the compound was called inactive in experiment [14] and in experiment [15]. In addition, the Potency result in experiment [5], in experiment [6], in experiment [7], in experiment [8], in experiment [10] and in experiment [13] was “inactive” throughout. Moreover, the max response in experiment [11] was -3.36%.

With `CCCCCCCCCCCCCC(=O)OCC(O)CO` (stereo unspecified), the outcome in experiment [1], in experiment [2], in experiment [3], in experiment [4], in [9] and in experiment [12] was inactive. Also, the compound was called inactive in experiment [14] and in experiment [15]. Moreover, the Potency result in experiment [5] and in experiment [6] was “inactive” in each case. Also, in [11], the max response is 2.98%.

Regarding `Oc1cc(O)c2c(c1)O[C@@H](c1cc(O)c(O)c(O)c1)[C@H](O)C2`, the result in experiment [1], in experiment [2], in experiment [3], in experiment [4], in [9] and in experiment [12] was inactive. The result in experiment [14] and in experiment [15] was inactive. The Potency entry in experiment [5] and in experiment [6] was “inactive” each time. Moreover, the Potency in [8] and in [10] was 3.55 µM (active) throughout. Moreover, the max response in experiment [11] was -5.21%.

For the compound `CCCCCCCC/C=C/CCCCCCCCCC(=O)O`, the compound was called inactive in experiment [1], in [2], in [3], in experiment [9], in experiment [12] and in [14]. Also, the call in [15] was inactive. In addition, the Potency entry in experiment [6], in [8] and in experiment [10] was “inactive” each time. Besides, the max response in experiment [11] was -1.3%.
